# In the library only some 1.1% were active in any assay of this set; here they are far more common.
# Yp Topo-I inh = blocks Yersinia pestis topoisomerase I activity; Y. pestis Topo-I cleavage product accumulation, plate reader; activity, % at 10 µM; actives 0.064% (n = 360,000); in the data active means activity above about 50%, passing the limit was not always enough
# RecA splice inh = blocks M. tuberculosis RecA intein splicing; AID 2221; inhibition, % (no concentration beside the values); cell-free RecA intein splicing, fluorescence; actives 0.75% (n = 290,000); P9WHJ3; in the data active means inhibition above about 30%;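 further: 0% = vehicle wells and 100% = reference inhibitor control wells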
# Target sequence (P9WHJ3 whole entry, looked up, canonical isoform): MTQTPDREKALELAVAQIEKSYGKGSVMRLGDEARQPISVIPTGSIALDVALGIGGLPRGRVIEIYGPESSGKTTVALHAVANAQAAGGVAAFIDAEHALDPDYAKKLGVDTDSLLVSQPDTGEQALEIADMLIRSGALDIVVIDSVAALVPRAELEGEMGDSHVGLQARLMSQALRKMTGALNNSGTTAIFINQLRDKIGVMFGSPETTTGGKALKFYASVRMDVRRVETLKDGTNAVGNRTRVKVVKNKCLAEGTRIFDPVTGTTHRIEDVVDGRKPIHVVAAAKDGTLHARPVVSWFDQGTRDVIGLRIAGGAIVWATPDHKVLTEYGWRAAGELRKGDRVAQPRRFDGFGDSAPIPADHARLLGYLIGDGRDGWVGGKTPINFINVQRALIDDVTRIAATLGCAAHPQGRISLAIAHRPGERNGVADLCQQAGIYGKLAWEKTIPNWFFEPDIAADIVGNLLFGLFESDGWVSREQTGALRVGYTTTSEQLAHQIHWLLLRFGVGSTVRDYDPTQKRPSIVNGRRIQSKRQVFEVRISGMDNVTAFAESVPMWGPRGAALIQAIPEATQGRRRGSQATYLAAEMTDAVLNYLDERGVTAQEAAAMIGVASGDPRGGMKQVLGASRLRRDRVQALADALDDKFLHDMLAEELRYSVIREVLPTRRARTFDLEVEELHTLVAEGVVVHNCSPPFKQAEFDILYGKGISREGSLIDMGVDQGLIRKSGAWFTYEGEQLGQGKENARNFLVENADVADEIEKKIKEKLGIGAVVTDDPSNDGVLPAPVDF
# Mtb betalactam = beta-lactam sensitization of Mtb H37Rv. M. tuberculosis H37Rv growth with meropenem, percent inhibition. inhibition, % at 25 µM. AID 434955. actives 0.27% (n = 330,000);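 further: growth measured after seven days incubation then overnight dye step; 0% = bacteria only wells and 100% = bacteria with antibiotic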
# BJeLR viability = BJeLR cell viability loss; BJeLR (HRASV12) viability, CellTiter-Glo ATP luminescence, 48 h; inhibition, % (concentration not given with the values); actives 0.17% (n = 300,000); in the data active means inhibition above about 50%
# CCHFV vOTU inh = CCHFV vOTU protease inhibition; actives 0.55% (n = 370,000); Pep-AMC fluorescence; AID 651958; inhibition, % at 11.5 µM; in the data active means inhibition above about 30%; further: 0% = vehicle wells with enzyme and 100% = no enzyme wells
# BioA inh = inhibitors of Mycobacterium tuberculosis BioA enzyme | purified M. tuberculosis BioA enzyme, plate reader | inhibition, % at 9.99 µM | actives 0.096% (n = 360,000); in the data active means inhibition above about 40%
# GFP chromo cs = counter-screen GFP chromophore formation inhibition; shares compounds with RecA splice inh; actives 83% (n = 2,100); EC50, µM; cell-free GFP chromophore formation, fluorescence
# * hit, by the source's call; / = no result shown. Unless noted, how the calls were made is not given here.
SMILES,Yp Topo-I inh,RecA splice inh,Mtb betalactam,BJeLR viability,CCHFV vOTU inh,BioA inh,GFP chromo cs
Cn1ncc2c(Nc3ccc(Cl)cc3)ncnc21,4.2,-2.7,-3.0,0.4,3.3,2.6,/
Cc1nn(-c2ccccc2)c(Cl)c1C(=O)NCC(=O)O,-0.3,-4.2,-13.9,-2.3,4.7,-2.2,/
CCCNC(=O)N(C)C[C@H]1Oc2cc(C#CC3CC3)ccc2S(=O)(=O)N([C@@H](C)CO)C[C@H]1C,/,/,/,/,/,-0.8,/
Cc1ccc(S(=O)(=O)Nc2ccc(Br)cc2C(NCC(=O)O)c2ccccc2)cc1 (stereo unspecified),6.9,9.7,-9.3,10.7,7.7,0.5,/
C/C(CC(=O)Nc1cc(C)ccn1)=N\NC(=O)c1cccc(C)c1,4.8,70.1*,2.8,4.8,9.0,/,18.2*
C[C@H]1CN([C@@H](C)CO)C(=O)c2cccc(NC(=O)NC3CCCCC3)c2O[C@H]1CN(C)Cc1ccc2c(c1)OCO2,/,/,/,/,/,-0.4,/
CCCSc1cc(NCCOC(=O)CCC)c([N+](=O)[O-])c2nonc12,11.9,60.3*,100.1,-12.5,11.2,/,9.9*
O=C1/C(=C/Nc2ccc3c(c2)OCO3)CCc2ccccc21,-4.0,49.0*,91.5,23.7,14.0,1.2,3.24*
O=C1/C(=C/c2ccc(F)cc2)SC(=S)N1CC(=O)N1CCCCC1c1cccnc1 (stereo unspecified),21.8,38.0*,74.5,6.0,18.7,-0.6,>38
C[C@@H]1CCCCO[C@@H](CN(C)C(=O)Nc2ccc(F)cc2)[C@H](C)CN([C@H](C)CO)C(=O)c2cc(NC(=O)c3ccncc3)ccc2O1,/,/,/,/,/,0.1,/
O=C(Nc1ccc(N2CCOCC2)cc1)Nc1ccc2nsnc2c1,1.1,54.3*,-3.5,12.8,-8.0,/,>38
COC(=O)c1ccccc1OC(=O)c1ccc(Br)o1,-6.6,38.4*,82.6,1.4,-0.2,-2.6,>38
O=c1cc(-c2ccccc2)[nH]n1-c1ccc([N+](=O)[O-])cc1,-29.4,45.7*,-3.9,-5.4,/,-0.1,30.4*
CO[C@H]1CN(C)C(=O)c2cc(NC(C)=O)ccc2OC[C@H](C)N(C(=O)Cc2cccnc2)C[C@@H]1C,/,/,/,/,/,4.8,/
Cc1nn(Cc2ccccc2)c2c1C(c1ccco1)C(C#N)=C(N)O2 (stereo unspecified),-5.3,54.6*,-6.8,4.2,6.0,-0.7,23.2*
O=C(CCl)N1N=C(c2cccs2)CC1c1ccco1 (stereo unspecified),-2.4,62.6*,99.8,22.7,-3.1,/,31.1*
CCOc1cc(C)c(Cl)cc1S(=O)(=O)NCc1ccco1,3.1,-1.0,0.8,-5.6,12.2,-0.9,/
Cc1ccc(Sc2c([N+](=O)[O-])ncn2C)cc1,3.9,52.8*,-14.1,-19.4,4.0,/,>38
CCC(=O)Nc1ccc2c(c1)OC[C@@H](C)N(C(=O)Cc1cccnc1)C[C@H](C)[C@H](OC)CN(C)C2=O,/,/,/,/,/,0.1,/
COc1ccc(N2C(=O)C(Cl)=C(Oc3cccc(OC)c3)C2=O)cc1,10.5,38.8*,-1.5,/,/,/,20.2*
O=C(Nc1ccn(CCCNCc2ccccc2)c(=O)n1)OCc1ccccc1,27.4,/,/,/,7.2,-2.0,/
C=CCOc1ccccc1CN(C(=O)CCl)c1ccc2c(c1)OCO2,-2.0,80.6*,95.7,124.8*,-8.1,0.8,8.27*
COc1ccc(NC(=O)N(C)C[C@H]2Oc3ccc(NC(=O)NC4CCCCC4)cc3CC(=O)N([C@H](C)CO)C[C@H]2C)cc1,/,/,/,/,/,-0.7,/
CN(C)C(CNC(=O)c1ccc(NS(=O)(=O)c2ccc(F)c(F)c2)cc1)c1ccccc1 (stereo unspecified),5.9,-8.7,4.9,0.4,-4.2,0.1,/
CCOc1ccc(/C=C2\SC(=S)N(CCC(=O)Nc3ccccc3C(=O)O)C2=O)cc1,6.6,36.2*,9.6,-0.6,2.4,-0.1,>38
SMILES,Yp Topo-I inh,RecA splice inh,Mtb betalactam,BJeLR viability,CCHFV vOTU inh,BioA inh,GFP chromo cs
Nc1ccc2nc(Cc3ccccc3)[nH]c2c1,-9.7,29.8*,-1.3,2.6,-10.2,1.8,>38
C/C(CC(=O)Nc1ccc(F)cc1F)=N\NC(=O)C(=O)N1CCCCC1,/,78.3*,-3.6,3.1,/,/,10.6*
CCc1nnc(NS(=O)(=O)c2ccc(NC(=S)NC(=O)/C=C/c3ccccc3)cc2)s1,-1.8,0.5,-3.6,4.8,23.3,/,/
CC(C)Oc1cccc(C(=O)C2CCCN(C(=O)c3csnn3)C2)c1 (stereo unspecified),-9.3,51.9*,-5.7,-4.1,2.8,/,>38
CC(=O)NC(c1cccc(F)c1)c1nc(-c2ccc(C)c(C)c2)cs1 (stereo unspecified),8.0,/,/,/,15.1,-2.0,/
Cc1nn(-c2ccccc2)c2c1C(c1ccccc1)C(C#N)=C(N)O2 (stereo unspecified),-3.6,54.1*,7.6,3.3,14.2,0.0,28.9*
C[C@H](CO)N1C[C@H](C)[C@H](CN(C)C(=O)Cc2ccncc2)Oc2cc(C#CC3CCCCC3)ccc2S1(=O)=O,/,/,/,/,/,0.4,/
Cc1ccc(C2C(C#N)=C(N)Oc3n[nH]c(C)c32)cc1 (stereo unspecified),-0.2,77.4*,0.8,-9.1,-5.8,-3.0,18.8*
COc1cc2c(c(OC)c1OC)-c1ccc(OC)c(=O)cc1C(NC(C)=O)CC2 (stereo unspecified),-5.3,-2.8,3.0,48.4,14.1,-0.5,/
Cc1nn(-c2ccccc2)c2c1C(c1ccc(F)cc1F)C(C#N)=C(N)O2 (stereo unspecified),2.5,50.4*,8.6,9.0,5.9,0.6,3.9*
COc1cc(NS(=O)(=O)c2ccc(NC(=S)NC(=O)/C=C/c3ccc(F)cc3)cc2)ncn1,0.1,0.8,-8.4,-0.8,8.0,/,/
COc1cc(C(c2c(C)[nH][nH]c2=O)c2c(C)[nH][nH]c2=O)cc([N+](=O)[O-])c1O,-10.4,97.2*,0.7,3.4,13.2,/,0.446*
CC1=NN(c2ccccc2)C(=O)/C1=C\c1cc(C)n(-c2cccnc2)c1C,-1.0,32.5*,-11.2,-10.3,-7.6,/,30.7*
COc1ccc(N2C(=O)C(Cl)=C(N3CCOCC3)C2=O)cc1,4.3,74.2*,9.1,18.4,-11.1,2.7,8.7*
COc1ccc(S(=O)(=O)Nc2ccc(O)c3ccccc23)cc1,-5.8,95.8*,30.4,1.9,81.9*,-0.1,0.136*
CCCC#Cc1cnc2c(c1)C(=O)N([C@@H](C)CO)C[C@H](C)[C@@H](CN(C)S(=O)(=O)c1cccc(OC)c1)O2,/,/,/,/,/,-0.7,/

# Screening results from PubChem BioAssay.
